High-throughput results deposited in PubChem BioAssay by National Center for Advancing Translational Sciences (NCATS).
D1 antag – Antagonist of Human D 1 Dopamine Receptor: qHTS; D(1A) dopamine receptor (Homo sapiens), P21728; hit rate 3.2% among 360,000; HEK293 TREx D1 cells, calcium flux, dopamine EC80; hits give low values; AID 504652, 2011; activity change, negative = inhibition, % at 10 µM; in the data active = activity change below about -30%; also: % is scaled to controls: 0 for no effect and ±100 for the full control effect
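After overnight tetracycline induction at 30 C, force-coupled D1 HEK293 cells took up a no-wash calcium dye at room temperature. Compounds were added and monitored 180 s, and the response to EC80 dopamine was then recorded.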
D1 potentiator – Potentiators of Human D1 Dopamine Receptor: qHTS; HEK293 TREx D1 cells, calcium flux, dopamine EC20 potentiation; AID 504651, 2011; hit rate 0.036% among 360,000; potentiation, % at 10 µM; D(1A) dopamine receptor (Homo sapiens), P21728; in the data active = potentiation above about 30%; also: 0% is about no effect
TRHR enhancer-1 – qHTS for Small Molecule Agonists and Allosteric Enhancers of Human TRH Receptor: Primary Screen for Enhancers | TRHR cells, fluo-8 calcium fluorescence, EC20 TRH enhancement | enhancement, % at 2 µM | hit rate 0.66% among 360,000; in the data active = enhancement above about 30%; also: 0% is about no effect
Target sequence (P34981 whole entry, looked up): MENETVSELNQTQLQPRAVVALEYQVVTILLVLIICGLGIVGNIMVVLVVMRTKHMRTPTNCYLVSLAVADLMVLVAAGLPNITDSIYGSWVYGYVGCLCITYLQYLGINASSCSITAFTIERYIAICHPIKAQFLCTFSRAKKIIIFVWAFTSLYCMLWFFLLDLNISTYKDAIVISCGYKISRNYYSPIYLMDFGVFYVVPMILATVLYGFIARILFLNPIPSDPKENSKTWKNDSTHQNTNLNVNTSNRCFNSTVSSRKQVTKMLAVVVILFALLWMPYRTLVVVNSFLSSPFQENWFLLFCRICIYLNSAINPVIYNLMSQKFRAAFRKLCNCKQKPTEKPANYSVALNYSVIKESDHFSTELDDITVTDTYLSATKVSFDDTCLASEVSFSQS
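Enhancer read-out: after compound pinning and an initial kinetic agonist-mode read, an EC20 of TRH (10 nM final) was injected and fluo-8 calcium signal (Ex 480/Em 530) followed at 1 s/cycle for 100 cycles in TRHR-expressing cells.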
D1 ag – Allosteric Agonists of the Human D1 Dopamine Receptor: qHTS. hit rate 1% among 360,000. HEK293 T-REx D1 cells, calcium flux, agonist mode. activation, % at 2 µM. AID 504660, 2011. D(1A) dopamine receptor (Homo sapiens), P21728; also: 0% is about no effect
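Tetracycline-induced HEK293 TREx D1 cells, force-coupled to calcium signalling, were dye-loaded with a no-wash calcium kit. Compound was pin-added after a 10 s baseline. Fluorescence was read kinetically at 1 cycle/s for 180 s, with calcium rises flagged as agonism.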
TRHR agonist-1 – qHTS for Small Molecule Agonists and Allosteric Enhancers of Human TRH Receptor: Primary Screen for Agonists; Thyrotropin-releasing hormone receptor (Homo sapiens), P34981; TRHR cells, calcium flux fluo-8, FDSS agonist mode; activation, % at 2 µM; hit rate 0.18% among 360,000; AID 493084, 2011; also: 0% is about no effect
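Fluo-8-loaded TRHR cells; 10 s baseline, compound added, kinetic Ca2+ fluorescence read 1/s, agonist mode.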
TRHR enhancer-2 – qHTS for Small Molecule Agonists and Allosteric Enhancers of Human TRH Receptor: Confirmation Screen for Enhancers | shares compounds with TRHR enhancer-1 | TRH receptor cell assay, enhancer confirmation qHTS | activity change, negative = inhibition, % at 46.1 µM | 970 tested, under 10 active | AID 493076, 2011; active = well fitted curve in the direction sought with a large enough effect; inconclusive = small, poorly fitted or top-dose-only effect, or another doubt; inactive = no such curve, though single readings can be large; an effect the other way counts as inactive or inconclusive;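 also: compound effect scored on response to added TRH at EC20 of 10 nM; 0% is about no effect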
TRHR agonist-2 – qHTS for Small Molecule Agonists and Allosteric Enhancers of Human TRH Receptor: Confirmation Screen for Agonists; shares compounds with TRHR enhancer-1; TRHR-expressing cells, agonist activation read-out; Potency, µM (highest dose often 46.1 µM), for inactives: at the top dose activation, most hits filed as activators; hit rate 8% among 970; AID 493078, 2011; active = well fitted curve in the direction sought with a large enough effect; inconclusive = small, poorly fitted or top-dose-only effect, or another doubt; inactive = no such curve, though single readings can be large; an effect the other way counts as inactive or inconclusive; also: potency is read from the fitted curve at half-maximal effect; 0% is about no effect; nearly all actives have a fitted effect of over 75% in size
Active calls of the source: *; ? = inconclusive; / = no result given. Most compounds without a hit are left out; they make up all but 4.6% or so of the library. Rule as the data show it, unless noted: active = activation above about 30%; inactive = the rest.

SMILES | D1 antag | D1 potentiator | TRHR enhancer-1 | D1 ag | TRHR agonist-1 | TRHR enhancer-2 | TRHR agonist-2
CCCC(=O)NCCCc1nc2ccccc2n1C(C)C | -24.4 | -11.7 | 46.7* | 0.8 | -0.1 | -1.5 | 1.3%
O=C1c2ccccc2C(=O)N1Cc1ccco1 | -9.8 | -2.9 | -4.5 | 0.0 | -0.1 | / | /
Cc1[nH]nc2c1C(c1cnn(C)c1)C(C#N)=C(N)O2 (stereo unspecified) | -5.0 | -2.2 | 54.8* | 4.1 | 0.6 | -0.5 | -0.6%
COc1ccc(C(C)=O)cc1COC(=O)Cc1cc(OC)c(OC)c(OC)c1 | -4.0 | -4.3 | -3.0 | 7.1 | 28.6 | -3.7 | -0.7%
Nc1nnc(-c2cc3c(ccc4ccccc43)oc2=O)s1 | -8.9 | 11.7 | -1.3 | 49.3* | 41.4* | 7.2 | ?
COc1ccccc1NCC(O)Cn1c2ccccc2c2ccccc21 (stereo unspecified) | -0.6 | 1.6 | -6.8 | -0.6 | 0.2 | / | /
O=c1oc2ccc3ccccc3c2cc1-c1nnc(Nc2ccccc2)s1 | 8.8 | 3.4 | -1.4 | 10.1 | 2.5 | / | /
CCN(CC)C(=O)C1CCN(c2ncnc3c2cnn3-c2ccc(C)cc2C)CC1 | -8.7 | -4.0 | 44.5* | 0.7 | -0.6 | -6.8 | 1.8%
CCOC(=O)N1CCc2c(sc(NCc3ccc(N(CC)CC)cc3)c2C(=O)Nc2cc(OC)ccc2OC)C1 | 10.5 | -3.5 | -5.8 | 0.4 | -0.5 | / | /
O=C(NCc1cccs1)c1nn(-c2ccccc2F)nc1CO | -1.3 | 0.3 | 1.0 | -0.2 | -0.9 | / | /
CC(=O)c1ccc(-n2c(C)c(C(C)=O)c3cc(O)ccc32)cc1 | -22.2 | 3.9 | 3.5 | 4.1 | -0.5 | / | /
CCCn1c(N)c(C(=O)CSc2nncs2)c(=O)[nH]c1=O | -13.1 | / | 41.0* | 3.6 | 0.0 | -0.2 | -0.6%
CCCC1CCC(C(=O)Nn2c(C)nc3ccccc3c2=O)CC1 (stereo unspecified) | 0.0 | -4.2 | 44.8* | -1.2 | 0.0 | -0.5 | -0.4%
COc1cccc(CNC(=O)c2ccc3c(c2)N(Cc2ccc(F)cc2Cl)C(=O)c2ccccc2S3)c1 | -21.6 | 3.0 | 0.2 | 8.8 | -1.5 | / | /
COc1ccc(COC(=O)C2=C(C)NC(=O)NC2c2ccccc2)cc1 (stereo unspecified) | 11.1 | 4.2 | 43.9* | 5.9 | 0.1 | -5.1 | 0.4%
Cc1c2ccccc2nc2c(F)c(NCCO)c(F)c(F)c12 | 4.7 | -4.7 | 11.2 | 29.3 | 37.1* | 7.7 | 16.4µM*
COC(=O)Cc1c(O)ccn(CCc2ccccc2)c1=O | 1.0 | 15.1 | 51.5* | 1.6 | 1.6 | 1.5 | 5.3%
CCN(CC)S(=O)(=O)c1ccc(C(=O)NCCSc2c(-c3ccc(C)cc3)[nH]c3ccccc23)cc1 | 4.8 | -0.5 | -4.8 | 0.7 | 0.5 | / | /
COc1cccc(NC(=S)N(Cc2ccccn2)Cc2ccccc2Cl)c1 | -24.0 | -3.8 | 43.2* | 3.2 | 0.3 | -4.7 | 2.1%
Cc1ccc(C)c(NC(=O)C[n+]2ccccc2)c1 | 10.8 | 29.8 | 64.6* | 1.1 | 0.0 | 3.5 | -0.6%
CCc1cc(CN2CCOCC2)c(NC(=O)c2ccccc2)s1 | -12.2 | -3.1 | 63.7* | -0.2 | 0.7 | -7.6 | 1.4%
Cn1c(=O)c(N)c2c3c(c(Br)ccc31)C(=O)c1ccccc1-2 | -8.9 | -5.2 | -4.7 | 72.7* | 59.6* | -5.1 | 18.4µM*
Cc1ccc(/C=C/c2onc(C)c2S(=O)(=O)N2CCC(C(=O)NCc3ccc(N(C)C)cc3)CC2)cc1 | 0.9 | -0.5 | 1.3 | -0.2 | 0.1 | / | /
CN(Cc1ccco1)c1ncnc2ccc(-c3cccc(Cl)c3)cc12 | 3.7 | -6.0 | -3.7 | 4.0 | 0.5 | / | /
O=c1cc2oc3cc(O)c(O)cc3c(-c3ccccc3O)c-2cc1O | -14.1 | 1.1 | 4.0 | 46.4* | 46.8* | 5.0 | 10.3µM*
SMILES | D1 antag | D1 potentiator | TRHR enhancer-1 | D1 ag | TRHR agonist-1 | TRHR enhancer-2 | TRHR agonist-2
O=C(OCC(=O)N1CCN(c2ccccc2)CC1)c1ccc2ccccc2n1 | -10.5 | 4.7 | 41.1* | 0.6 | 0.0 | 0.9 | -0.7%
Cc1nnsc1C(=O)Oc1ccc(C#N)cc1 | 7.6 | -0.5 | 5.1 | 1.0 | 0.5 | / | /
O=C(CNC(=O)c1ccc(F)cc1)c1ccc(Cl)cc1 | -32.8* | -6.8 | 43.4* | 14.5 | -0.8 | -6.8 | -0.3%
CCN(CC)c1ccc(/C=c2\sc3nc4ccccc4n3c2=O)c(O)c1 | -38.3* | -0.1 | -1.9 | 179.2* | 26.3 | 2.3 | 20.6µM*
COC(=O)C1=C(C)N(c2ccc(OC)cc2)C(C)=C(C(=O)OC)C1c1ccc(OC)cc1 | -19.6 | 0.6 | 41.3* | 3.9 | -0.3 | -4.8 | -0.7%
Cc1ccc(C2C(C(=O)c3ccco3)=C(O)C(=O)N2c2nnc(C)s2)cc1 (stereo unspecified) | -4.9 | 14.3 | 13.4 | 18.5 | 16.6 | / | /
CC(=O)c1ccc(NC(=O)C(C)OC(=O)c2cccc(-n3cnnn3)c2)cc1 (stereo unspecified) | -9.6 | -3.5 | -8.2 | -0.3 | 0.4 | / | /
N=C1/C(=C\c2coc3ccc(O)cc3c2=O)C(=O)N=C2SC=CN12 | -12.7 | -2.1 | 2.6 | 131.6* | 59.4* | 0.0 | 9.2µM*
CN(Cc1cnn(C)c1)Cc1nc(COc2ccccc2)no1 | -4.2 | 0.8 | 46.5* | 4.3 | 1.0 | -1.7 | 0.2%
CC1=C(c2ccc(C)c(C)c2)S(=O)(=O)N=C1N1CCC(C(=O)N2CCC(C)CC2)CC1 | -9.6 | -8.2 | -4.6 | 0.7 | -0.4 | / | /
CCOc1ccc(-n2cc(-c3ccccc3)c3c(NC4CCCC4)ncnc32)cc1 | 8.7 | 2.4 | 0.7 | -2.2 | -0.3 | / | /
CCOc1ccc(N=C2NC(=O)C(CC(=O)O)S2)cc1 (stereo unspecified) | -4.0 | -3.3 | 53.2* | 3.4 | 1.2 | -11.0 | -0.9%
Cc1cc(C)n(-c2nc3nonc3nc2-n2nc(C)cc2C)n1 | -2.0 | -0.1 | 54.2* | 0.6 | 0.0 | -3.9 | 4.1%
CCc1ccc2occ(CC(=O)Nc3ccccc3C(F)(F)F)c2c1 | 10.5 | -2.0 | 6.6 | 21.8 | -1.1 | / | /
NC(=O)CCN1CCN(CCOC2Cc3cc(Cl)ccc3Sc3ccccc32)CC1 (stereo unspecified) | -10.1 | -9.2 | -11.4 | 10.5 | 0.2 | / | /
